# Screen size: about 350,000 compounds; about 9,900 (2.8%) were called active. Inconclusive results (about 15%) are left out. The call rests on the fitted dose curve; in most records, active means well fitted activation curve with a large enough effect; inconclusive means small, poorly fitted or top-dose-only effect; inactive means no such curve, though single readings can be large or run the other way. The list comes from a sample in which actives are over-represented; it also holds similar structures and randomly drawn compounds. Where a call stands in place of a potency, no number is given.
# Test: A quantitative high throughput screen for small molecules that induce DNA re-replication in MCF 10a normal breast cells. Further: nearly all actives have a fitted effect of over 50% in size.
# Settings: MCF 10A DNA re-replication, Hoechst nuclear intensity, 48 h; series mostly up to 46.1 µM
# Excerpt: H Molecular Libraries Probe Production Network [MLPCN]
# NIH Chemical Genomics Center [NCGC]
# Assay Provider: Melvin DePamphilis, NICHD, NIH
# Eukaryotic cells normally restrict genome duplication to once per cell division. When this process is aberrant, DNA re-replication occurs when cells reinitiate DNA replication before the first round of replication is complete. DNA re-replication induces the DNA damage response, arrests cell proliferation, and triggers apoptosis. The cell cycle components cyclin A, Cdt-1, Cdc6 and geminin are critical regulators of this process and their misregulation results in DNA re-replication in normal and cancer cells. To identify compounds that induce re-replication in normal cells, an image-based assay was used to measure DNA content of nuclei, as detected by the fluorescent DNA binding dye, Hoechst. Cell nuclei were imaged by a fluorescence scanning plate imager and compounds that induce DNA re-replication were identified by the increase of nuclei with elevated fluorescence intensity
# For screening, 250 cells in 5 uL/well were dispensed into black clear 1536-well plates (Aurora) using a solenoid-based dispenser. Following transfer of 23 nL compound or DMSO vehicle by a pin tool, the plates were incubated 48 hr at 37 C and 5% CO2. After addition of 1 uL/well Hoescht stain, the plates were incubated 40 min at 37 C, 5% CO2 and total intensity of fluorescent objects (nuclei) were enumerated by an Acumen Explorer Ex3 (TTP LabTech) fluorescence scanning plate imager (405 nm excitation, 500-530 nm emission).
# Keywords: NIH Roadmap, MLPCN, MLI, MLSMR, qHTS, NCGC, DNA replication, cancer
# Potency means the concentration at half of the fitted maximal effect.
row,Structure (SMILES),Potency
1,Cc1c(C(=O)Nc2cccc(S(=O)(=O)N3CCOCC3)c2)oc2ccccc12,inactive
2,CC(=O)c1ccc(N2CCN(C(=O)c3ccc(Cl)c(S(=O)(=O)NC4CC4)c3)CC2)c(F)c1,inactive
3,Cc1ccc(C)c(S(=O)(=O)N2CCN(c3ncnc4sccc34)CC2)c1,18.4 µM (active)
4,Cc1ccccc1-c1ccc(Nc2ccc(C(=O)N3CCOCC3)cc2)nn1,inactive
5,CCSc1nnc(NC(=O)c2ccc(C)cc2)s1,inactive
6,NC(=O)c1c(Nc2nc3c(F)cccc3s2)sc2c1CCCC2,20.6 µM (active)
7,Cc1ccc2c(c1)C1C[N+](C)(CC(=O)c3ccccc3)CCC1N2C(=O)c1ccccc1Cl (centres undefined),inactive
8,Cc1cc(-c2cccs2)nc(-n2cccc2)n1,inactive
9,Cc1cc(S(=O)(=O)c2cc3ccc(O)c(C)c3oc2=O)ccc1F,10.3 µM (active)
10,COc1ccccc1N1CC(C(=O)NCCN2C(=O)S/C(=C\c3cccnc3)C2=O)CC1=O (centres undefined),inactive
11,Nc1nonc1-n1nnc(C(=O)N/N=C/c2cc(Br)ccc2O)c1CSC1=NCCS1,10.3 µM (active)
12,CCOC(=O)c1c(C)[nH]c(C)c1S(=O)(=O)N(C)CC(=O)Nc1ccccc1C,inactive
13,Cc1cccc(OCC(=O)NC(=S)Nc2ccccc2N2CCOCC2)c1,inactive
14,COc1ccc(-c2csc3nc(-c4ccccc4F)oc(=O)c23)cc1OC,8.2 µM (active)
15,Cc1ccc(CNC(=O)COc2ccc3c(c2)CCC3)cc1,inactive
16,CCn1nnc2cc(C(=O)Nc3ccc(C(=O)OC(C)C)cc3)ccc21,inactive
17,COc1ccc(N(C(=O)c2snc(C(N)=O)c2N)C(C(=O)NC2CCCC2)c2ccco2)cc1OC (centres undefined),inactive
18,CCc1nc(C)cn1S(=O)(=O)c1cc(OC)c(C)cc1C,inactive
19,O=C1CC[C@@H]2CC3(C[C@@H]4CCN1[C@H]24)Nc1cc([N+](=O)[O-])ccc1NC3=NC1CCCCC1 (some centres undefined),inactive
20,CC(C)Sc1nc(N)nc2c1ncn2C1OC(CO)C(O)C1O (centres undefined),inactive
21,O=S(=O)(NCCc1ccc(F)cc1)c1cccc2cccnc12,inactive
22,O=C(/C=C/c1ccco1)NC(=S)N1CCCCC1,inactive

row,Structure (SMILES),Potency
1,O=C(Cc1ccc(NC(=O)C2CCCN(C(=O)C3CCCCC3)C2)cc1)Nc1cccc(C(=O)N2CCCCC2)c1 (centres undefined),inactive
2,CCN(CC)S(=O)(=O)c1ccc(NC(=O)CN(c2cccc(F)c2)S(C)(=O)=O)cc1,inactive
3,COc1ccc(NC(=O)CN(C)C(=O)c2cc(C3CC3)nn2-c2ccccc2)cc1,inactive
4,CC(C)(C)OC(=O)C[C@H]1C/C=C\C[C@@H](CC(=O)N[C@H](CO)Cc2ccccc2)C(=O)NC[C@@H](c2ccccc2)OC1=O,inactive
5,O=C(c1cc2ccccc2o1)N1CCN(S(=O)(=O)c2ccc(Cl)s2)CC1,inactive
6,COC1=CC(=O)OC(C)(c2ccccc2)C1 (centres undefined),inactive
7,O=C(CN1CCCC1)Nc1sc2c(c1C(=O)Nc1ccccc1)CCCC2,inactive
8,COc1ccc(-c2ccc3c(c2)C2CC3CCN2CCC#N)cc1 (centres undefined),inactive
9,CC(NC(=O)c1ccc(S(=O)(=O)Nc2ccccc2)cc1)c1ccc(S(N)(=O)=O)cc1 (centres undefined),inactive
10,Cc1cccc(NC(=O)CN2C(=O)c3ccccc3C2=O)c1C,inactive
11,Cc1ccc(S(=O)(=O)N2CCN(C(=O)CN3C(=O)NC(C)(c4ccc(Cl)cc4)C3=O)CC2)c(C)c1 (centres undefined),inactive
12,CC(=O)Nc1ccc(Nc2cc(C)nc(Nc3ccc(NC(C)=O)cc3)n2)cc1,inactive
13,Cn1nccc1C(=O)NC1CCCc2c1cnn2-c1ccccc1F (centres undefined),inactive
14,COc1ccc(CCNC(=O)COC(=O)C2CC2C)cc1 (centres undefined),inactive
15,Cc1cc(C)n(CC(O)CN(c2ccccc2)S(=O)(=O)c2ccc3ccccc3c2)n1 (centres undefined),inactive
16,Cc1ccc(COc2ccc(/C=N/NC(=O)CN3CCCCC3)cc2)cc1,inactive
17,COc1ccc2nc(Nc3nc(-c4cc5ccccc5oc4=O)cs3)sc2c1,5.8 µM (active)
18,Cc1cc2nc(C(F)(F)F)cc(-c3cccs3)n2n1,0.92 µM (active)
19,O=S(=O)(NCC1CCCO1)c1ccc2ccccc2c1 (centres undefined),2.91 µM (active)
20,CC(C)C(NC(=O)c1c(F)cccc1F)C(=O)NNC(=O)c1ccccc1 (centres undefined),inactive
21,CCOC(=O)c1c(C)oc2cc(Sc3ccccc3)c(O)c(O)c12,inactive
22,COc1ccc(Cl)cc1NC(=O)C1CC(=O)N(c2ccc(F)cc2)C1 (centres undefined),inactive

row,Structure (SMILES),Potency
1,CCOC(=O)c1cc2c(=O)n3ccccc3nc2n(CC(C)C)c1=NC(=O)c1c(-c2c(F)cccc2Cl)noc1C,3.26 µM (active)
2,COc1cccc(OC)c1C(=O)Nc1sc2c(c1C(N)=O)CCCC2,inactive
3,C[C@H](NC(=O)OC(C)(C)C)c1nnc(SCC(N)=O)o1,inactive
4,CCOc1cc(C2C(C(=O)OC)=CN(C3CCCC3)C=C2C(=O)OC)cc(Br)c1O,inactive
5,CCn1c(=S)[nH]c2sc3c(c2c1=O)CCCCC3,inactive
6,COc1ccccc1C(=O)N(C1=NC(C)CS1)c1ccc(Cl)cc1 (centres undefined),inactive
7,O=C1NC(c2ccncc2)Nc2sc3c(c21)CCCC3 (centres undefined),inactive
8,CCCCN1CC(COc2ccccc2)Oc2cccc(F)c2S1(=O)=O (centres undefined),inactive
9,CCn1c(=N)c(S(=O)(=O)c2ccc(F)cc2)cc2c(=O)n3ccccc3nc21,13 µM (active)
10,Nc1cc(N)nc(SCC(=O)Nc2cccc(S(=O)(=O)N3CCCCC3)c2)n1,inactive
11,COc1cccc(CC2(CO)CCCN(Cc3ccc(OC(F)F)cc3)C2)c1 (centres undefined),inactive
12,O=C(O)c1ccccc1N=N/C(=N/Nc1cc(S(=O)(=O)O)ccc1O)c1ccccc1,inactive
13,CC(=O)Oc1ccc(OC(C)=O)c2c1C1C=CC2CC1,10.3 µM (active)
14,CN(c1cccc(NC(=O)Nc2ccc(Cl)cc2)c1)S(C)(=O)=O,13 µM (active)
15,COC(=O)c1ccccc1NC(=O)CSc1nc2c(c(=O)[nH]1)CCC2,inactive
16,O=C(CN1C(=O)NC2(CCOc3ccccc32)C1=O)Nc1cccc([N+](=O)[O-])c1 (centres undefined),inactive
17,C#CCOCCOCCOCCNc1nc(N2CCN(C(=O)Cn3cc(CCCCN)nn3)CC2)nc(N2CCN(C(=O)[C@H](CCCCN)n3cc(CCC(=O)O)nn3)CC2)n1,inactive
18,O=C(c1cnccn1)N1CCN(S(=O)(=O)c2cccc(Cl)c2)CC1,inactive
19,O=C(N/N=C/c1cc2c(cc1Br)OCO2)C1COc2ccccc2O1 (centres undefined),inactive
20,COc1ccc(/C(C)=N/NC(=O)CCC(=O)Nc2ccc(Cl)cc2Cl)c(OC)c1,inactive

# Reference: PubChem BioAssay AID624296 (National Center for Advancing Translational Sciences (NCATS), 2012)
